# Many of the other results were omitted from the sample, so hits are more common in it than they were.
# Pf Dd2 growth: Plasmodium falciparum Dd2 growth inhibition | Potency, µM (series often up to 28.9 µM), for the others: at the highest dose activity, negative = inhibition, most hits filed as inhibitors | hit rate 4.3% among 120,000 | P. falciparum Dd2 growth, SYBR Green, 72 h; active = well fitted inhibition curve with a large enough effect;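 note: plate controls were DMSO vehicle for no effect and reference drug for full effect; nearly all actives have a fitted effect of over 65% in size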
#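 Infected erythrocytes (Dd2, 0.3% parasitemia, 2.5% hematocrit final) are added to compound in RPMI-1640/Albumax II medium, grown 72 h at 37C in low oxygen, then lysed with saponin/Triton-X containing SYBR Green and read by fluorescence.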
# Numbers without * were called inactive; i = inactive; [ ] = remark or other dose. Potency is the fitted concentration of half-maximal effect.
SMILES,Pf Dd2 growth
CN(C)S(=O)(=O)c1ccc(C(=O)N2CC(=O)Nc3ccc(Br)cc3C2c2ccc(F)cc2)cc1 (stereo not drawn),0.2%
CN(Cc1ccccc1)Cc1cc(CC2(NCc3ccccc3O)COC2)no1,-8.0%[44.1 µM]
CC[C@H]1CN(S(=O)(=O)c2ccc(OC)cc2)CC[C@H]1CC(=O)NCCN1CCOCC1,-7.9%
CC(=O)Nc1ccc(CN2CCCC23Cc2ccccc2CNC3=O)cc1 (stereo not drawn),-0.8%
O=C(Nc1ccc(F)c(Cl)c1)N1CCC2(CC1)Oc1ccccc1C(=O)N2Cc1ccccc1F,3.0%
CCC(=O)N1CCCN(S(C)(=O)=O)c2ccccc21,-4.0%
COc1cccc(CSc2nc(-c3ccccc3OC)nc3c2Cc2c(CO)cnc(C)c2O3)c1,5.01µM*
COC(=O)C(=O)N1CC[C@@H]2[C@H]1C(=O)N(C(C)C)C(=O)N2Cc1cccc(F)c1,15.5%[44.1 µM]
CCc1ccc(C(=O)NC2CCN(c3cnn(C)c(=O)c3)CC2)cc1,-9.6%
COc1ccc(CN2Cc3[nH]nc(-c4ccccc4OC)c3CC2=O)cc1,-29.1%[44.1 µM]
CC(=O)Nc1ccc(C(=O)N2CCC3(CC2)N=C(c2cccc(Br)c2)NO3)cc1,11.2µM*
CC(C(=O)NCC1CC1)N1C(=O)COc2ccc(C(=O)COc3cccc(Cl)c3)cc21 (stereo not drawn),i
O=C(NCc1ccc(F)cc1)c1ccc2c(c1)CNCCO2,i
CCOc1ccc(C(=O)c2cn(CC(=O)Nc3ccc(Cl)cc3)c3cc4c(cc3c2=O)OCO4)cc1,-9.3%
O=C(c1cnccn1)N1CCC(Oc2ccccc2-c2nc(-c3ccccc3)no2)C1 (stereo not drawn),-16.2%
CC(C)[C@@H]1CN(C(=O)c2ccc(F)cc2F)C[C@H]1NS(=O)(=O)N(C)C,9.7%
CCn1c(-c2ccccc2)nn(CC(=O)NCc2ccc3nonc3c2)c1=O,0.8%
COC(=O)[C@@H]1Cc2c([nH]c3ccccc23)[C@H]2C[C@H](NCc3cccs3)C[C@@H](c3ccccc3)N21,7.94µM*
Cc1[nH]cnc1CN1CCN(C2CCCC2)CC(C(=O)O)C1 (stereo not drawn),-8.5%
CNC(=O)CCn1ncc2cc(OC3CCc4cccc(-c5ccnc(C)c5)c43)ccc21 (stereo not drawn),-0.1%[44.1 µM]
Cn1cc(CN2Cc3ccc(C(=O)Nc4nccs4)cc3OCC2=O)cn1,i
CC(C)(C)OC(=O)N1CCC(c2c(C(=O)NCc3cccs3)cnn2-c2ccc(F)cc2F)CC1,3.98µM*
Cc1ccccc1-c1nn(-c2ccc(F)cc2F)cc1CN1CCCC1CCO (stereo not drawn),7.94µM*
COCC(=O)N1c2ccccc2CC1c1noc(C(C)C)n1 (stereo not drawn),-1.9%
CN(Cc1cccn1C)C(=O)Cc1ccc(F)cc1,10.9%[44.1 µM]
SMILES,Pf Dd2 growth
Cc1c(C(=O)N2CCCC2)oc2c1-c1nn(CC(=O)NCc3cccc(F)c3)cc1CC2,-25.3%
CCn1cc(S(=O)(=O)N2CCC3(CC2)C(C(=O)O)CC(=O)N3C)c(C)n1 (stereo not drawn),-5.0%
CC(C)c1ccc(NS(=O)(=O)c2cc(Br)cc3c2N(C(=O)C2CC2)CC3)cc1,-13.6%
Cc1c(Cl)cccc1NC(=O)Cn1cccc1-c1nc(-c2ccc(F)cc2)no1,87.3%
CCCCn1cc(S(=O)(=O)c2ccc(F)cc2)c(=O)c2ccccc21,18.1%
O=C(Nc1ccc2ncnc(N3CCCCC3)c2c1)c1ccccc1Br,i
Cn1nc(C(=O)N2CC[C@@H]3CN(S(C)(=O)=O)[C@@H]3C2)c2ccccc21,5.9%
OCC1(CN2CCCC2)CCN(C/C=C/c2ccccc2)CC1,7.08µM*
Cc1ccc(-c2nc3ccc(Cl)cn3c2Nc2ccccc2C)s1,-0.7%
O=C(c1ccc(Cl)cc1)N1CC2(CCN(CC3CC3)C2)Cc2ccccc21 (stereo not drawn),6.31µM*
Cc1ccc(Cl)cc1N(C)C(=O)c1cc2c(Cl)nc3ccccc3c2s1,19.6%
CN1CCN(Cc2nc(C3(O)CCN(CC4CC4)CC3)cs2)CC1,16.9%[44.1 µM]
CCOC(=O)C[C@@H]1C[C@@H](C(C)C)[C@H](CNC(=O)c2cccnc2)C=C1C,i
COCCNC(=O)C[C@@H]1c2nc(NC(=O)c3ccco3)sc2C[C@@H]2[C@](C)(CO)[C@H](O)CC[C@]21C,i
CN1C(=O)C2(CCN(Cc3ccnn3C)C2)c2ccccc21 (stereo not drawn),-22.1%[44.1 µM]
O=C1CO[C@H]2CN(c3ncccn3)C[C@H]2N1Cc1ccncc1,21.3%[44.1 µM]
O=C(Nc1ccc(Cl)cc1Cl)c1ccn2cncc2c1,-0.9%[44.1 µM]
CCCNC(=O)N1CCCC1c1nc(CCOCC2CC2)no1 (stereo not drawn),6.1%
CCOC(=O)c1cc(-c2ccc(C)cc2)n(CCC(=O)NCc2ccccc2)c1C,8.91µM*
CC1CCN(C(=O)c2c(NC(=O)c3ccccc3F)sc3c2CCC(C(C)(C)C)C3)CC1 (stereo not drawn),8.91µM*
COc1ccc(-c2nnc3n2CCN([S+](=O)([O-])c2ccc(C(F)(F)F)cc2)C3)cc1,-13.7%
CC(C)c1nc2c(c(-c3ccc(O)cc3)n1)CN(Cc1cccn1C)CC2,-18.8%
CCOc1ccc(NC(=O)c2cc(S(=O)(=O)N3CCOCC3)ccc2F)cc1,i
CCc1nnc([C@@H]2CC(F)(F)CN2C(=O)c2coc(C)n2)o1,3.0%
CC[C@H]1CN(C(=O)c2ccnc(Cl)c2)CC[C@H]1CC(=O)NCc1ccc2c(c1)OCO2,16.0%
SMILES,Pf Dd2 growth
COc1cc(OC)c(C2C=C(c3ccc(C)cc3)Nc3c(C(=O)Nc4ccccc4)cnn32)cc1OC (stereo not drawn),10µM*
O=C1Nc2ccc(-c3ccccc3)cc2C(=O)N2CCN(C(=O)c3ccccc3)C[C@H]12,-20.0%[44.1 µM]
CN(Cc1ccccc1CN1CCCC1)c1nccc(-c2ccccn2)n1,3.55µM*
Cc1cc(C(=O)N2CCC(c3nc(C4CCOCC4)no3)CC2)n(C)n1,33.3%
CN1C(=O)[C@@H]2C[C@@H](CN2Cc2ccc(F)cc2)Oc2ccccc21,-22.4%[44.1 µM]
COc1cc(NC(=O)Cn2c(C)cc3nc4n(c(=O)c32)CCCCC4)cc(OC)c1OC,i
CNC(=O)N1CCC(Cc2noc(-c3ccncc3)n2)C1 (stereo not drawn),23.0%
CCc1ccc(OCCCSc2nc(-c3ccc(C(C)(C)C)cc3)nc3cc(=O)[nH]n23)cc1,11.2µM*
CCc1ccc(S(=O)(=O)c2nnn3c2nc(N2CCC(C(N)=O)CC2)c2cc(Cl)ccc23)cc1,i
CNC(=O)[C@@H]1C[C@H](n2cc(CN(C)C(=O)Nc3ccccc3)nn2)CN1,-8.9%
COc1cc(NC(=O)c2cnc(-c3ccc(C)cc3)nc2-c2ccncc2)cc(OC)c1,-13.5%
CCC(=O)N1CCC(N2CC(OCC3CC3)C23CCOCC3)CC1 (stereo not drawn),i
CCOC(=O)c1c(NC(=O)c2ccc(C)c(C)c2)sc2c1CCCCC2,-5.9%
CN1CCN([C@H]2CCN(C(=O)NCCc3ccccc3)C[C@H]2CCC(=O)O)CC1,8.9%
CCOc1ccc(-c2cc3nc(C4CCN(C(=O)OC(C)(C)C)CC4)c(C(=O)Nc4cccc(Cl)c4C)cn3n2)cc1,5.01µM*
CC(C)c1nnsc1CNC(=O)C1CCC(=O)N(CC2CCCCC2)C1 (stereo not drawn),-5.5%
COc1ccc(OC)c(NC(=O)CSc2ccc(-c3cccs3)nn2)c1,56.9%[5.79 µM]
COc1ccc(-c2ccc3ncc(Nc4cccc(F)c4)n3n2)cn1,i
CCN(CC)S(=O)(=O)c1ccc2c(c1)N(CC(=O)Nc1ccc(F)cc1)C(=O)CO2,19.2%

# Assay outcomes (PubChem)
